Compound activity from PubChem.
IDE cell activ: activators of human insulin-degrading enzyme in cells; activation, % at 5.96 µM; AID 493087; hit rate 0.073% among 340,000; P14735; HEK cells, FAbeta-B cleavage, fluorescence polarization; 0% vehicle, 100% cell-free pure enzyme wells;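 active means activation above the mean of all tested compounds plus 3 SD, set per screening campaign, cut at about 17% in these data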
PKA-R2B activ: activators of human PKA-R2B complex | hit rate 0.079% among 340,000 | activation, % at 11.4 µM | AID 504700 | PKA-R2B holoenzyme dissociation, Cy5-IP20 fluorescence polarization; R2B truncated from residue 108, S112A mutant; 0% DMSO only, 100% 113 µM cGMP;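 active means activation above a cutoff set at the mean over all compounds plus 3 SD, cut at about 18% in these data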;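 further: higher means more holoenzyme dissociation and a rise in polarization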
Rin1 Abl inh: blocks binding of human Rin1 to Abl; P00519+Q13671; hit rate 0.4% among 360,000; AID 588664; inhibition, % at 7.35 µM; TR-FRET Rin1/Abl binding, biochemical; in the data active means inhibition above about 5%, passing the limit was not always enough
PKA-R1A activ: activates the PKA-R1A holoenzyme complex; hit rate 0.083% among 340,000; activation, % at 11.4 µM; P00514+P68181; PKA-R1A dissociation, Cy5-IP20 fluorescence polarization; scaled: DMSO 0%, 113 µM cGMP 100%;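 active means percent activation above the mean of all tested compounds plus 3 SD, cut at about 19% in these data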;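 further: higher means more PKAc released from R1A so a rise in polarization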
IDE inh: cellular human IDE inhibition; P14735; HEK cells, FAbetaB cleavage, fluorescence polarization; inhibition, % at 5.59 µM; hit rate 0.41% among 320,000; AID 434962;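 active means percent inhibition above the average of all tested compounds plus 3 SD, set per screening campaign, cut at about 16% in these data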;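 further: IDE supplied by intact live HEK cells; FP after avidin binding of uncleaved biotin substrate so inhibition keeps polarization high; 0% = DMSO wells and 100% = 60 µM reference IDE inhibitor Ii1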
E coli Lon inh: inhibits E. coli Lon protease. AID 602123. hit rate 0.42% among 360,000. purified E. coli Lon protease, fluorescence polarization. inhibition, % at 7.94 µM; in the data active means inhibition above about 13%, passing the limit was not always enough;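 further: 0% = enzyme with probe and DMSO and 100% = no enzyme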
eLon confirm: confirmation of E. coli Lon protease inhibitors | shares compounds with E coli Lon inh | purified E. coli Lon, fluorescence polarization | inhibition, % at 7.94 µM | hit rate 31% among 1,400 | AID 602230; in the data active means inhibition above about 16%;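 further: 0% = enzyme with probe and DMSO and 100% = no enzyme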
An asterisk follows results filed as active. The list is not random: actives were taken first. Their share in the collection is about 1.3%.

`CCC(CC)C(=O)OCC(=O)Nc1cccc([N+](=O)[O-])c1` gave IDE cell activ -7, PKA-R2B activ -2, Rin1 Abl inh 2, PKA-R1A activ 2, IDE inh -4, E coli Lon inh 16* and eLon confirm 2.
`COC(=O)c1ccc(C2c3[nH]c4ccccc4c3C[C@H]3C(=O)N(C)CC(=O)N23)cc1` (stereo partly specified) gave IDE cell activ 2, PKA-R2B activ -5, Rin1 Abl inh 5, PKA-R1A activ -1, IDE inh 7 and E coli Lon inh 0.
`C=CCn1c(SCC(=O)Nc2sc3c(c2C#N)CCC(C)C3)nc2cc(C(=O)O)ccc2c1=O` (stereo unspecified) gave IDE cell activ 9, PKA-R2B activ -4, Rin1 Abl inh 2, PKA-R1A activ -10, IDE inh 6, E coli Lon inh 48* and eLon confirm 2.
Screening CCOC(=O)c1c2c(c(=S)n(-c3ccccc3)c1N)CCC2 returned IDE cell activ 4, PKA-R2B activ -4, Rin1 Abl inh 0, PKA-R1A activ -1, IDE inh -2, E coli Lon inh 24* and eLon confirm -4.
NC(=O)C[n+]1cccc2ccccc21 was read as IDE cell activ 4, PKA-R2B activ 3, Rin1 Abl inh 1, PKA-R1A activ -7, IDE inh -8, E coli Lon inh 57* and eLon confirm 40*.
Screening COc1ccc(CCNC(=O)COC(=O)C2CC2)cc1OC returned IDE cell activ -5, PKA-R2B activ -3, Rin1 Abl inh 2, PKA-R1A activ -2, IDE inh -4 and E coli Lon inh 12.
`Cc1cc(OC(=O)c2ccc(S(=O)(=O)N(C)C)cc2)c([N+](=O)[O-])c(=O)[nH]1` gave IDE cell activ -2, PKA-R2B activ -6, Rin1 Abl inh -1, PKA-R1A activ -9, IDE inh -4 and E coli Lon inh -6.
`COCCN(C(=O)C1=COCCO1)c1c(N)n(CC(C)C)c(=O)[nH]c1=O` gave IDE cell activ -1, PKA-R2B activ 2, Rin1 Abl inh 6, PKA-R1A activ -7, IDE inh 4, E coli Lon inh 24* and eLon confirm 7.
Screening CCN1CCN(C(=O)CSCc2nc(-c3ccc(OC)c(OC)c3)oc2C)CC1 returned IDE cell activ 2, PKA-R2B activ -1, Rin1 Abl inh 0, PKA-R1A activ 8, IDE inh -5, E coli Lon inh 15* and eLon confirm 7.
Cc1cc(NC(=O)CSc2ncn[nH]2)no1 was read as IDE cell activ 2, PKA-R2B activ 4, Rin1 Abl inh -1, PKA-R1A activ 9, IDE inh -1 and E coli Lon inh -4.
For CCCNC(=S)Nc1ccc2nc(-c3ccccn3)c(-c3ccccn3)nc2c1 the results were IDE cell activ -1, PKA-R2B activ -4, Rin1 Abl inh -8, PKA-R1A activ 2, IDE inh 3, E coli Lon inh 19* and eLon confirm -3.
O=c1[nH]c2cc3ccccc3cc2nc1-c1nnnn1Cc1ccccc1 was read as E coli Lon inh 3.
`O=C(CN1CCCc2ccccc21)NC(=O)NCc1ccccc1` gave IDE cell activ 2, PKA-R2B activ -9, Rin1 Abl inh 1, PKA-R1A activ -8, IDE inh 1 and E coli Lon inh 8.
`Cc1ccn2c(-c3csc(NCc4ccccc4)n3)c(C)nc2c1` gave IDE cell activ 7, PKA-R2B activ -1, Rin1 Abl inh 5, PKA-R1A activ -4, IDE inh 1 and E coli Lon inh 0.
`O=Nc1c(O)[nH]c2ccc(F)cc12` gave IDE cell activ 1, PKA-R2B activ -1, Rin1 Abl inh 4, PKA-R1A activ -2, IDE inh 0 and E coli Lon inh -3.
`Cc1cc[n+](-c2[nH]c(=O)sc2/C=N/NC([S-])=Nc2ccccc2)cc1C` gave IDE cell activ 1, PKA-R2B activ 2, Rin1 Abl inh -5, PKA-R1A activ -2, IDE inh -3, E coli Lon inh 95* and eLon confirm 33*.
Cc1ccc(CNC(=O)C(OC(=O)c2cccs2)C(C)C)cc1 (stereo unspecified) was read as IDE cell activ 3, PKA-R2B activ 10, Rin1 Abl inh 1, PKA-R1A activ -13, IDE inh -7, E coli Lon inh 28* and eLon confirm -14.
For S=C1Cc2ccccc2N1 the results were IDE cell activ -30, PKA-R2B activ 5, Rin1 Abl inh 0, PKA-R1A activ -3 and E coli Lon inh 2.
COc1ccc(NC(=O)/C(C#N)=C\c2ccc(Br)o2)cc1 was read as IDE cell activ 4, PKA-R2B activ 2, Rin1 Abl inh -2, PKA-R1A activ -1, IDE inh 0 and E coli Lon inh -6.
For O=S(=O)(c1ccccc1)N1CCN(Cc2ccccc2)c2ccccc21 the results were IDE cell activ 6, PKA-R2B activ -19, Rin1 Abl inh 3, PKA-R1A activ -1, E coli Lon inh 34* and eLon confirm -1.
Screening Oc1ccc2c(c1)OCC1(O)Cc3cc(O)c(O)cc3C21 (stereo unspecified) returned IDE cell activ 34*, PKA-R2B activ 3, Rin1 Abl inh 5, PKA-R1A activ -8, E coli Lon inh active and eLon confirm active.
COc1ccc2noc3c2c1C(=O)c1ccccc1-3 was read as IDE cell activ 38*, PKA-R2B activ 4, Rin1 Abl inh -19, PKA-R1A activ -12, IDE inh -21, E coli Lon inh active and eLon confirm 116*.
`CCOc1ccc2[nH]c(=O)c(CN(CCCN3CCOCC3)C(=O)Nc3ccc(F)cc3)cc2c1` gave IDE cell activ -4, PKA-R2B activ 1, Rin1 Abl inh -3, PKA-R1A activ 6 and E coli Lon inh -9.
For O=C(CN1CCCc2ccccc21)NC(=O)NCc1ccco1 the results were IDE cell activ 3, PKA-R2B activ -14, Rin1 Abl inh -2, PKA-R1A activ -13, IDE inh 4, E coli Lon inh 53* and eLon confirm -3.
`CCOc1ccc2oc(C(=O)NCC(c3ccco3)N(C)C)c(C)c2c1` (stereo unspecified) gave IDE cell activ 2, PKA-R2B activ -5, Rin1 Abl inh -3, PKA-R1A activ 5 and E coli Lon inh -2.
`Cc1cccc(NC(=O)CS(=O)(=O)Cc2ccccc2)n1` gave IDE cell activ -3, PKA-R2B activ -5, Rin1 Abl inh -4, PKA-R1A activ 1, IDE inh -5 and E coli Lon inh -6.
